# Assay results: the supplement of paper PMC12494721
# Where a name gives a salt, the structure may show the parent alone.
# Tests used:
# Conditions in all cases: incubation time: 27 h, anaerobic, 37 °C;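 for the amine columns active = adjusted P below 0.05 in both replicates with a change the same way and a mean fold change under 0.8 or over 1.25; inactive = the rest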
# [1] = system: Clostridium sporogenes DSM 1664; assay: growth (OD595) fold change vs plate DMSO controls (fold change (ratio)); higher = more growth
# Summary of the method: (§1)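 Shaken 96-well cultures in mGAM, grown anaerobically for 27 h at 37 °C, were read at 595 nm. OD came from blank-subtracted readings, corrected for background with 20 µM compound solutions in water and scaled by a calibration factor of 5. Growth is the fold change versus the plate's median DMSO control. Values average 2 biological replicates, and any fold change above 1.5 is NA.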
# Escherichia coli IAI1 [2] = assay: as above
# Summary of the method: as §1
# [3] = system: Klebsiella aerogenes DSM 30053; assay: as above
# Summary of the method: as §1
# [4] = system: Ruminococcus gnavus DSM 108212; assay: as above
# Summary of the method: as §1
# [5] = system: Klebsiella aerogenes DSM 30053; assay: fold change of Histamine concentration vs plate DMSO controls (fold change (ratio)); higher = more amine produced, active = hit call of the paper (significant change in both replicates, either direction)
# Summary of the method: (§2)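 Amines were quantified by LC–triple-quadrupole MS in dynamic MRM mode against external calibration curves, with drift correction within each batch. The samples were whole anaerobic mGAM cultures of four gut bacterial strains, grown for 27 h at 37 °C in 80 µL wells and extracted with cold acetonitrile/methanol with 0.1% formic acid, then centrifuged. Values are reported as fold change over DMSO controls on the same plate. The mean of 2 biological replicates is given.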
# [6] = system: Clostridium sporogenes DSM 1664; assay: fold change of Tryptamine concentration vs plate DMSO controls (fold change (ratio)); higher = more amine produced, active = hit call of the paper (significant change in both replicates, either direction)
# Summary of the method: as §2
# [7] = system: Ruminococcus gnavus DSM 108212; assay: as above
# Summary of the method: as §2
# Escherichia coli IAI1 [8] = assay: fold change of Putrescine concentration vs plate DMSO controls (fold change (ratio)); higher = more amine produced, active = hit call of the paper (significant change in both replicates, either direction)
# Summary of the method: as §2
# [9] = system: Klebsiella aerogenes DSM 30053; assay: as above
# Summary of the method: as §2
# Escherichia coli IAI1 [10] = assay: fold change of Cadaverine concentration vs plate DMSO controls (fold change (ratio)); higher = more amine produced, active = hit call of the paper (significant change in both replicates, either direction)
# Summary of the method: as §2
# [11] = system: Klebsiella aerogenes DSM 30053; assay: as above
# Summary of the method: as §2
# [12] = system: Ruminococcus gnavus DSM 108212; assay: fold change of 2-Phenylethylamine concentration vs plate DMSO controls (fold change (ratio)); higher = more amine produced, active = hit call of the paper (significant change in both replicates, either direction)
# Summary of the method: as §2
SMILES,growth [1],growth (Escherichia coli IAI1 [2]),growth [3],growth [4],fold change of Histamine concentration [5],fold change of Tryptamine concentration [6],fold change of Tryptamine concentration [7],fold change of Putrescine concentration (Escherichia coli IAI1 [8]),fold change of Putrescine concentration [9],fold change of Cadaverine concentration (Escherichia coli IAI1 [10]),fold change of Cadaverine concentration [11],fold change of 2-Phenylethylamine concentration [12]
C[C@]12CC[C@@H]3c4ccc(OS(=O)(=O)O)cc4CC[C@H]3[C@@H]1CCC2=O [Estropipate piperazine salt] (20 µM),1.04,1.01,1.01,1.21,0.996 (inactive),0.974 (inactive),0.96 (inactive),1.04 (inactive),0.985 (inactive),0.947 (inactive),0.993 (inactive),0.89 (inactive)
N=C(N)NC(=O)c1nc(Cl)c(N)nc1N [Amiloride hydrochloride dihydrate] (20 µM),0.984,0.951,0.984,0.948,0.982 (inactive),0.98 (inactive),1.09 (inactive),1.03 (inactive),0.94 (inactive),0.987 (inactive),1.05 (inactive),1.08 (inactive)
C=CCc1ccccc1OCC(O)CNC(C)C (stereo not drawn) [Alprenolol hydrochloride] (20 µM),0.992,0.97,0.955,0.856,1.05 (inactive),1.07 (inactive),1.08 (inactive),0.934 (inactive),0.985 (inactive),1.01 (inactive),0.998 (inactive),0.998 (inactive)
"N[C@H]1CONC1=O [(S,-) Cycloserine] (20 µM)",0.942,0.968,0.982,0.975,0.94 (inactive),0.954 (inactive),0.905 (inactive),1.02 (inactive),1.07 (inactive),0.959 (inactive),1.05 (inactive),0.81 (inactive)
CCCCNc1c(C(=O)OCC)c(C)nc2c1cnn2CC [Tracazolate hydrochloride] (20 µM),1.14,0.998,1.01,0.943,0.977 (inactive),0.933 (inactive),1.08 (inactive),1.01 (inactive),0.993 (inactive),1.03 (inactive),1 (inactive),1.11 (inactive)
CC(=O)O[C@H]1C[C@@H]2CC[C@@H]3[C@H](CC[C@@]4(C)[C@H]3C[C@H]([N+]3(C)CCCCC3)[C@@H]4OC(C)=O)[C@@]2(C)C[C@@H]1N1CCCCC1 [Vecuronium bromide] (20 µM),0.99,0.99,1.01,0.872,1.04 (inactive),1.01 (inactive),0.967 (inactive),0.872 (inactive),1 (inactive),0.992 (inactive),0.992 (inactive),1.03 (inactive)
N#CC(c1ccc(Cl)cc1)c1c(Cl)cc(-n2ncc(=O)[nH]c2=O)cc1Cl (stereo not drawn) [Diclazuril] (20 µM),0.806,0.993,1.08,0.961,0.913 (inactive),0.791 (inactive),0.778 (active),0.911 (inactive),0.967 (inactive),0.99 (inactive),1.03 (inactive),0.81 (inactive)
CCCCOC(=O)c1ccc(N)cc1 [Butamben] (20 µM),1.36,1,1.01,0.962,1 (inactive),1.04 (inactive),0.94 (inactive),0.935 (inactive),0.988 (inactive),1.01 (inactive),0.999 (inactive),0.915 (inactive)
Nc1ccc(S(=O)(=O)Nc2ccnn2-c2ccccc2)cc1 [Sulfaphenazole] (20 µM),1.01,1.11,1.04,1.11,0.99 (inactive),0.977 (inactive),0.994 (inactive),1.04 (inactive),1.03 (inactive),1.04 (inactive),1.02 (inactive),0.95 (inactive)
CC(=O)N(CC(O)CO)c1c(I)c(C(=O)NCC(O)CO)c(I)c(C(=O)NCC(O)CO)c1I (stereo not drawn) [Iohexol] (20 µM),1,1.02,1.04,0.911,0.958 (inactive),0.975 (inactive),1.01 (inactive),1.02 (inactive),0.997 (inactive),0.992 (inactive),1 (inactive),1.01 (inactive)
CCCCCNC(=N)N/N=C/c1c[nH]c2ccc(OC)cc12 [Tegaserod maleate] (20 µM),0.905,1.01,1,1.08,0.983 (inactive),0.923 (inactive),0.791 (inactive),0.992 (inactive),0.997 (inactive),1.04 (inactive),1 (inactive),0.994 (inactive)
COc1cc(C(=O)NCc2ccc(OCCN(C)C)cc2)cc(OC)c1OC [Trimethobenzamide hydrochloride] (20 µM),1.13,1.08,0.972,1.04,0.877 (inactive),1.12 (inactive),1.04 (inactive),1.05 (inactive),0.835 (inactive),1.02 (inactive),0.903 (inactive),1.05 (inactive)
Nc1ccccc1S(N)(=O)=O [o-Sulfanilamide] (20 µM),0.883,1.01,1.01,1,1.02 (inactive),0.958 (inactive),0.928 (inactive),1.03 (inactive),1.01 (inactive),1 (inactive),1 (inactive),0.905 (inactive)
C[C@@H](NCCCc1cccc(C(F)(F)F)c1)c1cccc2ccccc12 [Cinacalcet hydrochloride] (20 µM),0.918,1.02,1.03,1.2,0.977 (inactive),0.995 (inactive),0.807 (inactive),1.11 (inactive),1.01 (inactive),0.693 (inactive),0.999 (inactive),0.946 (inactive)
CN1CCN(CCCN2c3ccccc3Sc3ccc(C(F)(F)F)cc32)CC1 [Trifluoperazine dihydrochloride] (20 µM),1.25,1.08,1.05,0.968,0.886 (inactive),1.06 (inactive),0.93 (inactive),1.04 (inactive),0.955 (inactive),1.05 (inactive),1.03 (inactive),0.964 (inactive)
CSc1nc2cc(Cl)c(Oc3cccc(Cl)c3Cl)cc2[nH]1 [Triclabendazole] (20 µM),0.189,1.07,0.985,0.767,1.04 (inactive),0.0552 (active),0.514 (active),0.907 (inactive),0.984 (inactive),1.01 (inactive),1.04 (inactive),0.671 (inactive)
Cc1onc(-c2ccccc2)c1C(=O)N[C@@H]1C(=O)N2[C@@H]1SC(C)(C)[C@@H]2C(=O)O [Oxacillin sodium] (20 µM),0,0.994,1.01,0,0.996 (inactive),0.0257 (active),0.0465 (active),0.949 (inactive),0.992 (inactive),1.01 (inactive),0.984 (inactive),0.0469 (active)
COc1cc(C(=O)N2CCOCC2)cc(OC)c1OC [Trimetozine] (20 µM),0.932,0.972,0.986,1.05,0.989 (inactive),1.05 (inactive),1.04 (inactive),1.12 (inactive),0.998 (inactive),0.99 (inactive),1 (inactive),1.04 (inactive)
CC(C(=O)O)c1ccc(N2CC=CC2)c(Cl)c1 (stereo not drawn) [Pirprofen] (20 µM),1.03,1.01,0.978,0.973,1.04 (inactive),0.987 (inactive),1.06 (inactive),1.04 (inactive),0.957 (inactive),0.95 (inactive),0.981 (inactive),1.15 (inactive)
COc1ccccc1OCCNCC(O)COc1cccc2[nH]c3ccccc3c12 (stereo not drawn) [Carvedilol] (20 µM),0.934,0.974,0.98,1.01,0.972 (inactive),1.03 (inactive),0.977 (inactive),0.987 (inactive),0.98 (inactive),1.02 (inactive),0.989 (inactive),0.998 (inactive)
O=C(O)Cc1csc(-c2ccc(Cl)cc2)n1 [Fenclozic acid] (20 µM),1.01,0.949,0.979,1.1,1.05 (inactive),1 (inactive),1.05 (inactive),1.01 (inactive),0.985 (inactive),0.986 (inactive),0.977 (inactive),1.1 (inactive)
OCc1cc(C(O)CNCCCCCCOCCCCc2ccccc2)ccc1O (stereo not drawn) [Salmeterol] (20 µM),1.17,1.02,1,0.975,1.04 (inactive),1.04 (inactive),0.936 (inactive),1.07 (inactive),0.975 (inactive),1.02 (inactive),0.986 (inactive),0.981 (inactive)
CCCCC1C(=O)N(c2ccccc2)N(c2ccc(O)cc2)C1=O (stereo not drawn) [Oxyphenbutazone] (20 µM),1.01,1,1.2,1.09,0.888 (inactive),1.3 (inactive),1.14 (inactive),1.21 (inactive),0.877 (inactive),0.973 (inactive),1.14 (inactive),1.23 (inactive)
Nc1ccc(S(=O)(=O)Nc2cnc3ccccc3n2)cc1 [Sulfaquinoxaline sodium salt] (20 µM),1.03,1.01,0.991,0.994,1.04 (inactive),0.987 (inactive),0.985 (inactive),0.911 (inactive),1.02 (inactive),1.01 (inactive),0.991 (inactive),0.981 (inactive)
